In PubChem BioAssay:
Values joined by “and” are separate entries in the source; they are usually repeats but may differ in a detail not shown here. Equal values may be shown once.

Legend:
[1] = biological target: NAD(+) hydrolase SARM1 (Homo sapiens) (UniProt Q6SZW1); assay: blocking NAD cleavage by SARM1 SAM-TIR – cell lysate, NAD-Glo luminescence (AID 1508614;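 active = compound whose remaining NAD level is above about 45 nM, limit read from the data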;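 note: higher remaining NAD means stronger inhibition of SARM1 NADase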); settings: SAM-TIR HEK293T lysate NADase, at 1 µM, active compounds read high
Sequence of NAD(+) hydrolase SARM1 (Homo sapiens) (Q6SZW1 whole entry, looked up): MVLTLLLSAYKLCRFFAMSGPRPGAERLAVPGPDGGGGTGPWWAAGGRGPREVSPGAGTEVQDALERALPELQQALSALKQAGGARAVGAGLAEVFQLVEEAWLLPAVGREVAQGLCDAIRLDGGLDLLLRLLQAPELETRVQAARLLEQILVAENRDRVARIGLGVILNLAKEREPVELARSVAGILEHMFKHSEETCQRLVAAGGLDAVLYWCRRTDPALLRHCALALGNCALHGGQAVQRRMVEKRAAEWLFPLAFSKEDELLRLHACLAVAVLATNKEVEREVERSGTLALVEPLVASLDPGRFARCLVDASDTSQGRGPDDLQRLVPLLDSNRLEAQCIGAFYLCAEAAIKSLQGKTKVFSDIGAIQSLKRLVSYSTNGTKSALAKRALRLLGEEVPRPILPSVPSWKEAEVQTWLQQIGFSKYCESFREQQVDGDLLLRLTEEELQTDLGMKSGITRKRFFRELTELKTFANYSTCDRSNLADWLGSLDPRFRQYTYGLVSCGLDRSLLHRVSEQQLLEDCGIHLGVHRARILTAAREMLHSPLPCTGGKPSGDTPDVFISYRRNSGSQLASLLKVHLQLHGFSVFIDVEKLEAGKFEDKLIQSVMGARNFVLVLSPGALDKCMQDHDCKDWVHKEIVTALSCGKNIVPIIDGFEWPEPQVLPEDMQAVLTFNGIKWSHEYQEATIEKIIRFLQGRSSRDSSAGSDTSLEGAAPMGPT

[2] = galactose survival enhancers in mitochondrial complex I cybrids – cell-based, galactose medium, ATP luminescence, primary screen (AID 1645843;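 active = z-score of at least 1.8 in each of two replicates, scored against plate mean and spread of sample wells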;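 note: positive z means more ATP and so rescue of galactose-driven cybrid death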); settings: complex I mutant cybrid cells, 72 h, active compounds read high
[3] = system: F380Y; assay: BK channel mutant inhibitors and activators – cell-based, U2OS BacMam, thallium flux, beta subunits, selectivity assay, profiling panel (AID 1259406); settings: U2OS BacMam BK variants, at 30 µM;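 note: initial slope of Thallos dye fluorescence rise after thallium is added; log ratio against the mean of 0.3% DMSO vehicle wells on the same plate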
[4] = system: F380Y/beta1; assay: as above; settings: U2OS BacMam BK variants, at 30 µM

O=C1CCc2ccc(OCCCCN3CCN(c4cccc(Cl)c4Cl)CC3)cc2N1
inactive: remaining NAD [1] 10 nM | z-score [2] -1.88 and -2.22 | log fold change Tl+ flux [3] 0.0772 | log fold change Tl+ flux [4] 0.0377
